PAFAH2 inh – PAFAH2 (human) inhibition. recombinant PAFAH2, FP-rhodamine activity probe, fluorescence polarization. inhibition, % at 3.39 µM. Q99487. actives 0.99% (n = 340,000). AID 492956;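 active = inhibition above the mean over all tested compounds plus 3 SD, cut at about 30% in these data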;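 note: inhibitors block probe labeling of enzyme so polarization drops; 0% = enzyme with DMSO and 100% = wells lacking PAFAH2 protein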
pPAFAH FP inh – inhibitors of human plasma PAF acetylhydrolase (pPAFAH); Q13093; recombinant pPAFAH, FP-rhodamine probe fluorescence polarization; inhibition, % at 3.39 µM; actives 1.5% (n = 330,000); AID 463082;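 active = inhibition above the mean inhibition across the screen plus 3 SD, cut at about 25% in these data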;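 note: inhibitors block binding of the rhodamine activity-based probe so polarization drops; 0% = enzyme with DMSO and 100% = wells lacking pPAFAH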
Target sequence (Q13093 whole entry, looked up): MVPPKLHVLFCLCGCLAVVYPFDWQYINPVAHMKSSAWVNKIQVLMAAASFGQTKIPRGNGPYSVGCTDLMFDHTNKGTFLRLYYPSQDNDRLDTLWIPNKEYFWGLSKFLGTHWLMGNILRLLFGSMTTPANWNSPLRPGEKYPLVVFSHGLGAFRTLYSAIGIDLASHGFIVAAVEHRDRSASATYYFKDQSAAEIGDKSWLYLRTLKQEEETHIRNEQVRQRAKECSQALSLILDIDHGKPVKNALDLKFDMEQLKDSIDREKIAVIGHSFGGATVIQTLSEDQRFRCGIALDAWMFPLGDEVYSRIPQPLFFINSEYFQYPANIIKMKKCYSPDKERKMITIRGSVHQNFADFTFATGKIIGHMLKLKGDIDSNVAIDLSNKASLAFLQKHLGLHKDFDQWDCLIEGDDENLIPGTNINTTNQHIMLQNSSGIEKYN
PAFAH1B3 FP inh – inhibitors of human PAFAH1B3. Q15102. recombinant PAFAH1B3, FP-rhodamine probe, fluorescence polarization. inhibition, % at 3.39 µM. actives 0.28% (n = 340,000). AID 492972;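 active = inhibition above the screen-wide average of all tested compounds plus 3 SD, cut at about 25% in these data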;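 note: 0% = enzyme with DMSO only and 100% = wells lacking PAFAH1B3 protein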
M18AAP inhibitor – blocks P. falciparum M18 aspartyl aminopeptidase; actives 1.2% (n = 290,000); inhibition, % at 7.35 µM; AID 1822; recombinant PfM18AAP, H-Glu-NHMec fluorogenic cleavage;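 active = inhibition above the campaign mean inhibition over all tested compounds plus 3 SD, cut at about 28% in these data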;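 note: 0% = plate median of test compound wells and 100% = 2 mM ZnCl2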
Pemphigus Ab inh – inhibitors of pemphigus antibody binding to human desmoglein-3. P32926. DSG3-coupled beads, scFv-anti-DSG3-GFP binding, flow cytometry; hits give low values. binding (percent of control), % at 10 µM. actives 0.48% (n = 310,000). AID 588358;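 active = binding more than 3 SD below its plate's average and above zero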;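 note: hits lower antibody fragment binding to DSG3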
PAFAH1B2 inh – PAFAH1B2 (human) inhibition. inhibition, % at 3.39 µM. AID 492953. P68402. actives 1.2% (n = 340,000). recombinant PAFAH1B2, FP-rhodamine activity probe, fluorescence polarization;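 active = inhibition above the mean of all tested compounds plus 3 SD, cut at about 24% in these data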;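 note: 0% = enzyme with DMSO and 100% = wells lacking PAFAH1B2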
* hit, by the source's call; x = no result given. A selection: hits, their analogues and other compounds. The true share with any hit is near 3.8%.

SMILES	PAFAH2 inh	pPAFAH FP inh	PAFAH1B3 FP inh	M18AAP inhibitor	Pemphigus Ab inh	PAFAH1B2 inh
NS(=O)(=O)c1cc(C(=O)OCC(=O)Nc2ccc(Cl)cc2[N+](=O)[O-])ccc1Cl	-6	2	11	4	99	5
CCCCn1c(N)c(C(=S)NC(=O)CC(C)(C)C)c(=O)n(C)c1=O	-2	-2	4	-3	111	27*
CC(=O)Nc1ccc(NC(=O)c2cc(=O)c3ccccc3o2)cc1	1	28*	5	4	89	4
CS/C(N)=N/N=C/c1cc(C)ccc1O	0	-1	7	26	98	2
O=C(CC1CC2CCC1C2)Nc1nc(-c2ccccn2)cs1 (stereo unspecified)	6	5	2	4	97	55*
CC(NS(=O)(=O)c1ccc(OCC(=O)NCc2cccnc2)cc1)c1ccccc1 (stereo unspecified)	-4	9	2	2	x	11
COc1ccc(C2(O)CCN(CC(=O)Nc3nc(-c4ccccc4)cs3)CC2)cc1	6	2	8	5	100	1
CCOC(=O)c1ccc(N2N=C(C)/C(=C/C=C/c3ccco3)C2=O)cc1	10	6	3	4	99	4
CCc1nnc(NC(=O)CSc2nncc(=O)n2N)s1	-4	-1	7	7	85*	-1
O=C(Nc1ccc2c(c1)OCO2)c1cccc(S(=O)(=O)N2CCOCC2)c1	2	2	2	2	107	-2
COc1cc(C)ccc1OCC(=O)OCC(=O)NCC1CCCCC1	-2	5	10	x	105	4
CC(=O)c1ccc(NC(=O)c2cn(-c3ccccc3)nc2-c2ccncc2)cc1	-19	-4	-7	7	69*	-9
N/C(=N\OC(=O)Cc1ccccc1[N+](=O)[O-])c1cccc(Br)c1	2	12	6	3	117	5
COc1cccc(CNc2ccccn2)c1O	5	2	3	-8	139	2
Cc1c(NC(=O)C(C)OC(=O)c2ccc([N+](=O)[O-])s2)c(=O)n(-c2ccccc2)n1C (stereo unspecified)	14	30*	33*	5	100	22
C[C@@H]1CN([C@H](C)CO)C(=O)c2cc(Br)cnc2O[C@@H]1CN(C)C(=O)C1CCOCC1	x	x	x	x	104	x
CC1CCCCC1NC(=O)CSc1nnc(-c2ccco2)n1N (stereo unspecified)	x	x	x	x	101	x
Cc1cc(NCCCCCCCNc2cc(C)nc3cc([N+](=O)[O-])ccc23)c2ccc([N+](=O)[O-])cc2n1	9	x	18	x	82	0
CCC(=O)/C=C1\Sc2ccc(OC)cc2N1CCO	11	-1	-2	30*	x	3
O=C(NCCSc1ccc(Br)cc1)c1ccc2nc[nH]c2c1	2	30*	17	-8	119	47*
Cc1cc([N+](=O)[O-])ccc1NC(=O)CSc1nccc(=O)[nH]1	3	4	-7	-5	96	5
CCCC(C)c1nnc(NC(=O)CCS(=O)(=O)Cc2ccccc2)s1 (stereo unspecified)	-2	3	10	29*	93	4
COC(=O)C1=CN(Cc2ccc(OC)cc2)C=C(C(=O)OC)C1c1cc(OC)c(OC)c(OC)c1	3	0	3	-2	99	15
Cc1ccc(S(=O)(=O)N(Cc2cc3cc4c(cc3[nH]c2=O)OCCO4)CC2CCCO2)cc1 (stereo unspecified)	8	9	7	-3	82*	7
O=C(NCc1nnnn1-c1ccc(F)cc1)c1ccc(S(=O)(=O)N2CCOCC2)cc1	x	x	x	x	105	x
Cn1c(SCC(=O)C(C)(C)C)nnc1-c1ccncc1	-6	-3	3	1	106	-1
CN(C)CCNC(=O)c1ccc(-c2nn(C)c(=O)c3ccccc23)cc1	-2	1	5	-2	x	-1
Cc1cc(C)c(C#N)c(SCCS(=O)(=O)c2ccc(Cl)cc2)n1	1	3	-4	0	88	29*
Cc1ccccc1NS(=O)(=O)c1ccc(C(=O)NCC(c2ccco2)N(C)C)cc1 (stereo unspecified)	2	30*	-5	x	107	2

Source: PubChem (several laboratories)
